Data from PubChem BioAssay (EPA / NIEHS).
Several values for one entry are separate records, joined by “and”; a condition that tells them apart may be missing. Identical values can stand only once. Where a structure was tested more than once in an assay, its records may differ in their call. Activity calls are given as the source filed them. How the source made its calls: active means hit-call score of the fitted dose curve at least 0.9, where 1 is the maximum; inactive means score below 0.9.

Read-out: Monokine induced gamma interferon (MIG), CXCL9 (gene 4283)
Test: BSK_BE3C_MIG: BioMAP Diversity Plus: BE3C Assay for Monokine induced gamma interferon (MIG) Biomarker Activity (AID 2283035)
Settings: primary human bronchial epithelial cells; actives raise or lower the signal
Procedure: BSK_BE3C is a cell-based, multiplexed-readout assay that uses bronchial epithelial cell, a human lung primary cell, with measurements taken at 24 hours after chemical dosing in a 96-well plate.BSK_BE3C_MIG is an assay component measured in the BSK_BE3C assay. It measures MIG antibody related to regulation of gene expression using ELISA technology.Data from the assay component BSK_BE3C_MIG was analyzed into 1 assay endpoint. This assay endpoint, BSK_BE3C_MIG, was analyzed with bidirectional fitting relative to DMSO as the negative control and baseline of activity. Using a type of binding reporter, gain or loss-of-signal activity can be used to understand changes in the signaling as they relate to the gene CXCL9. Furthermore, this assay endpoint can be referred to as a primary readout, because this assay has produced multiple assay endpoints where this one serves a signaling function. To generalize the intended target to other relatable targets, this assay endpoint is annotated to the cytokine intended target family, where the subfamily is chemotactic factor.
The levels of cell surface (or secreted, indicated by the prefix "s") biomarker endpoints were measured by ELISA. Overt cytotoxicity to cells in confluent adherent cultures (all systems other than the BT system) was assessed by measuring total protein levels using sulforhodamine B (SRB) staining in parallel cultures at the time of biomarker measurements, indicated as SRB endpoints. For proliferation assays for adherent cell types, individual cell types are cultured at sub-confluence and relative cell numbers quantified by SRB staining at time points optimized for each system (48 h: 3C and CASM3C systems; 72 h: BT and HDF3CGF systems; 96 h: SAg system). SRB was performed by staining cells with 0.1% SRB after fixation with 10% TCA and reading wells at 560 nm.Viability and proliferation of PBMC (T cells) was quantified by Alamar Blue reduction for the SAg and BT systems. For PBMC viability (referred to as PBMC Cytotoxicity within the assay endpoint names), cells were plated (75,000/well in a 96-well plate) and then chemical samples added for 1 h before addition of activators, SEB and TSST-1 (20 ng/mL final concentration each). Cells were incubated for 90 h. Then, Alamar Blue (20 uL/well) (Invitrogen, Cat DAL1100) was added for 6 h, and the plates were read with a fluorescence microplate reader at 546/580 nm (excitation/emission). For PBMC proliferation, cells were plated and activated as above but incubated for only 16 h prior to addition of Alamar Blue. Plates were read after 6 h.

SMILES | outcome | AC50
N#CC(Br)Br | inactive | –
CS(=O)(=O)NC(=O)c1cc(Oc2ccc(C(F)(F)F)cc2Cl)ccc1[N+](=O)[O-] | inactive | –
CC(C)N(Cc1ccccc1)C(=O)C(C)(C)C | inactive | –
CC(O)CCO (stereo not given) | inactive | –
CO[C@@H]1[C@H](OC(=O)NC(=O)CCl)CC[C@]2(CO2)[C@H]1[C@@]1(C)O[C@@H]1CC=C(C)C | inactive | –
ClC1=C(Cl)C2(Cl)C3C(Cl)C=CC3C1(Cl)C2(Cl)Cl (stereo not given) | – | 31.3 µM (active)
OCCCBr | inactive | –
Nc1ccc(N=Nc2ccccc2)cc1 | inactive | –
CCNS(=O)(=O)C(F)(F)C(F)(F)C(F)(F)C(F)(F)C(F)(F)C(F)(F)C(F)(F)C(F)(F)F | inactive | 44.4 µM (active) and 29.5 µM (active)
Cc1ccc(N)cc1 | inactive | –
Cc1cccc(N)c1N | inactive | –
C[C@]12C=CC3=C4CCC(=O)C=C4CC[C@H]3[C@@H]1CC[C@@H]2O | inactive | –
CC(C)(C)OOC(=O)c1ccccc1 | inactive | –
O=C1CCCO1 | inactive | –
Nc1ccc(Oc2ccc(N)cc2)cc1 | inactive | –
CCCCCCCCn1sccc1=O | – | 13.6 µM (active)
OCCCl | inactive | –
COc1cc(C=O)cc2c1[C@H](COC(N)=O)[C@]1(OC(C)=O)ON2C[C@H]2[C@@H]1N2C(C)=O | – | 9.98 µM (active)
Nc1ccc([N+](=O)[O-])cc1 | inactive | –
Cn1cc(-c2ccccc2)c(=O)c(-c2cccc(C(F)(F)F)c2)c1 | inactive | –

SMILES | outcome | AC50
CCOC(=O)[C@]1(c2ccccc2)Oc2ccccc2[C@@H]1N | inactive | –
COC(=O)Nc1nc2ccccc2[nH]1 | inactive | –
C=CCc1ccc2c(c1)OCO2 | inactive | –
C[N+](C)(C)CC1CO1 (stereo not given) | inactive | –
O=[N+]([O-])C(Br)(CO)CO | inactive | –
c1ccc2c(c1)-c1cccc3cccc-2c13 | inactive | –
CCC12COCN1COC2 | inactive | –
c1ccc(NNc2ccccc2)cc1 | inactive | –
CCCSC(=O)N(CCC)CCC | inactive | –
c1ccc(N=Nc2ccccc2)cc1 | inactive | –
Cc1cc(N=Nc2ccccc2C)ccc1N | inactive | –
COC(=O)c1ccccc1N | inactive | –
Oc1ccc2ccc3cccc4ccc1c2c34 | – | 31.2 µM (active)
Cc1ccc(N=C=O)cc1N=C=O | inactive | –
O=Cc1ccco1 | inactive | –
Clc1ccc(C(c2ccc(Cl)cc2)C(Cl)Cl)cc1 | inactive | –
Nc1ccc(Cc2ccc(N)cc2)cc1 | inactive | –
CCCCCCCCCCCCCN1CC(C)OC(C)C1 (stereo not given) | inactive | –
Clc1ccccc1Cl | inactive | –
